MCL1 BIM primary: disrupts human MCL1 binding to BIM-BH3 peptide; AID 2057; 0.68% of 320,000 active; inhibition, % at 10.9 µM; GST-MCL1 / FITC-Bim-BH3 fluorescence polarization; Q07820;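 active = inhibition above the mean inhibition of all tested compounds plus 3 SD, set per campaign, cut at about 40% in these data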;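 also: 0% = DMSO wells and 100% = unlabeled Bim-BH3 peptide control; higher means more loss of mP so more displacement of Bim peptide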
Mcl1 Noxa PPI: disrupts binding of human Mcl-1 to Noxa peptide. TR-FRET Mcl-1/Noxa peptide binding, 2 h. Q07820. inhibition, % at 21.7 µM. 1.5% of 220,000 active;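 active = compounds that cut the protein-peptide binding signal by more than 50% relative to plate controls in a single-dose test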;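 also: His-tagged Mcl-1 with rhodamine Noxa BH3 peptide and terbium anti-His antibody; 0% = Mcl-1 plus Noxa peptide wells and 100% = peptide-only wells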
Bcl-xL primary: blocks human Bcl-xL binding to Bim BH3 peptide. inhibition, % at 10.9 µM. 0.7% of 320,000 active. Q07817. GST-Bcl-xL / FITC-Bim BH3 peptide fluorescence polarization;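 active = inhibition above the mean of all tested compounds plus 3 SD, cutoff set per campaign, cut at about 30% in these data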;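 also: 0% = DMSO wells and 100% = unlabeled Bim-BH3 peptide competitor; inhibitors lower millipolarization by displacing the labeled peptide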
Target sequence (Q07817 whole entry, looked up): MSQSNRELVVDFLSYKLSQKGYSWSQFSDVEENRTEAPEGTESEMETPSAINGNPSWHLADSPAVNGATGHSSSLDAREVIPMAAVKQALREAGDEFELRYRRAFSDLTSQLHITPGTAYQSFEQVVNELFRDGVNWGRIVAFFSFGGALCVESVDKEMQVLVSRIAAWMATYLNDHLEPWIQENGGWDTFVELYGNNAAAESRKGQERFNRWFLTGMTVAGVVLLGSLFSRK
GLD-1 TGE inh: GLD-1-TGE RNA interaction inhibition (C. elegans). Q17339. purified GLD-1 + fluorescein TGE RNA, fluorescence polarization. inhibition, % at 5.96 µM. 0.44% of 320,000 active;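 active = percent inhibition above a per-plate cutoff, the plate mean of test compounds plus 3 SD, cut at about 30% in these data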;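 also: 0% = DMSO wells with GLD-1 and probe and 100% = wells lacking GLD-1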
Target sequence (Q17339 whole entry, looked up): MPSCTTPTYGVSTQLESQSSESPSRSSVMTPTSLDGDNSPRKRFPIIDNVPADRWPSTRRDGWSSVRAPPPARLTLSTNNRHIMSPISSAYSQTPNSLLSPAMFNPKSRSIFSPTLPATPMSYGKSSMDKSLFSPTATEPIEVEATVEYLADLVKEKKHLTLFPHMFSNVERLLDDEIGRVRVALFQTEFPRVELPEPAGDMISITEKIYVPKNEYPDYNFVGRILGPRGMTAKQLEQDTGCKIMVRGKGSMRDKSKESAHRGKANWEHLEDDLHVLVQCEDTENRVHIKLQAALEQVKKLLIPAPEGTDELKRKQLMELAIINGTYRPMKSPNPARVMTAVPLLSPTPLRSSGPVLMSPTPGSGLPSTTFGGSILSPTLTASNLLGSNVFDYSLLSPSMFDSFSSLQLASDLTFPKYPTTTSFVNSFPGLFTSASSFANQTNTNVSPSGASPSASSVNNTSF
Mcl-1 Bim block: inhibitors of Bim-Mcl-1 interaction, human | inhibition, % at 10 µM | Bead-based flow cytometry, Bim peptide-Mcl-1 binding | 0.1% of 190,000 active; in the data active = inhibition above about 40%;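 also: 0% = no compound tracer wells and 100% = peptide blocker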
Mcl1-Bid inh: disrupts binding of human Mcl-1 to Bid peptide | Q07820 | TR-FRET Mcl-1/Bid-Dy647 peptide binding, 1536-well | inhibition, % at 21.7 µM | 0.97% of 220,000 active | AID 1021;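 active = compounds that cut the binding signal by more than half at the single screening dose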;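 also: His-tagged Mcl-1 with europium anti-His antibody binding Bid BH3 peptide; 0% = Mcl-1 plus peptide wells and 100% = peptide-only wells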
* = called active by the depositor; nt = no result shown. Sampled rows, rich in hits. Any-hit rate of the full collection: about 2.3%.

SMILES | MCL1 BIM primary | Mcl1 Noxa PPI | Bcl-xL primary | GLD-1 TGE inh | Mcl-1 Bim block | Mcl1-Bid inh
COc1ccc(OC)c(C2Nc3c(Cl)ccc(C(=O)O)c3C3C=CCC32)c1 (centres undefined) | 25.6 | 36.0 | 22.8 | 8.9 | 0.0 | -17.7
Cc1cc(NC(=O)CSc2ccc3ccccc3c2)no1 | 13.3 | 53.0* | 1.6 | -3.1 | 0.0 | 30.2
COC(=O)/C=C(\C)N=Nc1c(O)[nH]c2ccccc12 | 0.5 | 51.6* | 5.7 | 5.5 | nt | 34.0
Cc1cc(C)cc(OCC(=O)NCCc2nc3ccccc3[nH]2)c1 | 10.3 | 10.1 | 47.2* | -5.0 | -5.0 | -24.9
O=C(NC1CC1)c1nc(Cn2ccc([N+](=O)[O-])n2)no1 | -6.0 | nt | -2.0 | -0.2 | nt | nt
O=C(Nc1cc2c3c(c1)CC(=O)N3CCC2)c1ccc(Cl)cc1 | 0.5 | nt | 2.3 | -4.7 | nt | nt
CN1CCc2c(sc3c2C(=O)NC(c2cccc(OC(=O)c4cccs4)c2)N3)C1 (centres undefined) | -70.4 | 57.6* | -33.6 | -86.9 | -1.0 | -6.0
Cc1ccc2[nH]c3c(c2c1)CN(C(C)C)CC3 | 3.8 | nt | 6.9 | 2.7 | nt | nt
COCCn1c(N2CCCC2)nc2c1c(=O)[nH]c(=O)n2C | 2.7 | nt | 0.9 | 0.2 | nt | nt
O=c1cc(-c2ccccc2Cl)oc2c(NS(=O)(=O)c3cc(Cl)cc(Cl)c3O)ccc(O)c12 | 13.3 | 110.2* | 8.3 | 16.0 | 0.0 | 70.2*
CC1Oc2cc3oc4c(O)c(O)ccc4c(=O)c3c(O)c2C1(C)C (centres undefined) | 13.2 | nt | 10.2 | 31.0* | nt | nt
C/C(N)=C(/C#N)C(=O)CSc1nnc(Nc2ccccc2)s1 | -6.7 | 16.5 | -10.2 | -3.5 | 0.0 | 6.8
COc1ccc(NC(=O)c2sc3nc(-c4cccnc4)ccc3c2N)cc1OC | 34.9 | 14.1 | 48.0* | 13.1 | nt | -8.0
Cc1ccc(/C=C(\CCC(=O)O)c2nc3ccccc3s2)cc1[N+](=O)[O-] | 1.1 | 26.8 | 3.3 | 0.4 | -4.0 | 4.5
CNC(=O)N(O)C1N(/N=C/c2cc(Br)ccc2O)C(=S)SC1(C)C (centres undefined) | 4.7 | nt | 6.4 | -3.4 | nt | nt
O=C1c2sc3nc4n(c(=O)c3c2CCC1Br)CCCCC4 (centres undefined) | 36.3 | nt | 30.5* | 0.5 | -1.0 | -19.9
CNc1nc2ccccc2n1/N=C/c1cccc(OC)c1OC | -1.1 | 11.6 | 0.1 | 5.2 | 57.0* | -16.0
CCOC(=O)CN(C(=O)CNC(=O)c1ccco1)C(C(=O)NC1CCCC1)c1ccccc1OCC (centres undefined) | 4.5 | 7.5 | 2.3 | 13.8 | -1.0 | -13.4
COc1ccc(Cl)cc1NC(=O)CN(C)C(=O)c1ccc(COc2ccccc2)cc1 | 1.4 | nt | 2.1 | 9.7 | nt | nt
Cc1ccc2nc(-c3ccc(N4C(=NC(=O)CCC(=O)O)SC5CS(=O)(=O)CC54)cc3)sc2c1 (centres undefined) | 6.7 | 54.6* | 9.4 | -2.9 | -6.0 | -10.6
CC(=O)Nc1cccc(NC(=O)Nc2ccc(C(C)=O)cc2)c1 | 3.4 | 9.9 | 9.1 | -2.6 | 0.0 | 94.5*
O=C(O)c1cccc2c1C(=O)c1ccccc1C2=O | -1.6 | 8.3 | 5.5 | 5.9 | 0.0 | -6.1
O=S(=O)(c1ccc2c(c1)CCCN2)N1CCCC1 | 10.9 | nt | 5.9 | 4.7 | nt | nt
Cc1ccc(C)n1-c1cccc(N)c1 | 45.3* | 21.6 | 36.0* | -10.9 | 3.0 | -76.5
COc1cc2cc3c(N)c(C(=O)NCc4ccco4)sc3nc2cc1OC | 8.6 | 56.5* | 16.3 | 9.2 | 2.0 | -17.7
SMILES | MCL1 BIM primary | Mcl1 Noxa PPI | Bcl-xL primary | GLD-1 TGE inh | Mcl-1 Bim block | Mcl1-Bid inh
CC(=O)Nc1ccc(C=NNc2ccc([N+](=O)[O-])cc2S(=O)(=O)Nc2ccccc2C(=O)O)cc1 | nt | nt | nt | 0.6 | nt | nt
CN1CCN(c2ccc(Cl)cc2NC(=O)c2ccc(S(=O)(=O)N(C)C)cc2)CC1 | -0.1 | 54.9* | -1.2 | -2.6 | 0.0 | 7.6
O=C(CSc1nc(-c2ccccc2Cl)ns1)NCc1ccc2c(c1)OCO2 | 9.2 | -2.3 | 63.0* | -6.2 | 2.0 | -35.6
COc1cccc(CNC(=O)CCCn2c(=S)[nH]c3cc4c(cc3c2=O)OCO4)c1 | 0.7 | nt | -0.5 | 1.1 | nt | nt
O=C(Cc1cccs1)Nc1nc(-c2cccnc2)cs1 | 18.5 | 72.0* | 9.3 | -6.5 | nt | -63.2
COc1ccc(CCNC(=O)C2CCN(S(=O)(=O)c3cccc4nonc34)CC2)cc1OC | -2.0 | 66.1* | -4.6 | -9.1 | -4.0 | -1.7
CCCCc1c(C)nc2c(OC)cccc2c1SCCC(=O)O | 8.4 | 51.6* | 5.0 | -5.1 | 0.0 | 5.6
O=C(/C=C/c1ccc(Br)o1)Nc1nnc(C2CC2)s1 | 3.6 | 61.8* | -0.6 | -6.0 | nt | 18.1
CC(C)C(NC(=O)c1ccc(C(C)(C)C)cc1)C(=O)Nc1ccc(N2CCOCC2)cc1 (centres undefined) | 7.0 | nt | 4.0 | 2.1 | nt | nt
Cn1c(-[n+]2c(-c3ccccc3)cc(-c3ccccc3)cc2-c2ccccc2)nc2cc([N+](=O)[O-])ccc21 | -20.8 | 64.2* | -8.4 | -1.9 | -2.0 | -22.2
C=CCn1c(N2CCCCCC2)nc2c1c(=O)n(C)c(=O)n2C | 5.6 | 97.7* | 4.9 | 7.9 | 0.0 | 41.2
C[C@@H]1CN([C@@H](C)CO)C(=O)c2cc(N(C)C)ccc2O[C@@H]1CN(C)Cc1ccncc1 | nt | nt | nt | 0.8 | nt | nt
Cc1cc(/C=N/NC(=O)c2cccs2)c(C)n1-c1ccccc1 | -2.0 | 8.1 | -2.0 | 5.0 | -136.0 | 87.3*
NNC(=O)COc1ccccc1F | -8.0 | 9.3 | -6.5 | -4.6 | 47.0* | 2.6
CCCC1c2ccc(C)n2CCN1C(=O)Nc1ccc(F)cc1 (centres undefined) | 37.4 | -2.1 | 45.9* | 15.2 | -8.0 | -27.3
COCC(=O)Oc1c(Sc2ccccc2[N+](=O)[O-])c(C)nn1C(C)(C)C | 7.3 | 26.5 | 6.6 | 5.8 | 1.0 | -5.8
C=CCNc1nnc(Cc2ccc(C(C)C)cc2)c(=O)[nH]1 | -4.7 | nt | 0.3 | 3.0 | nt | nt
O=C(Cn1ncc(Cl)c(Cl)c1=O)Nc1ccc2c(c1)OCO2 | -2.9 | nt | -2.4 | 6.3 | nt | nt
Cn1c(=O)c2c(nc(Cc3ccc(N)cc3)n2C)n(C)c1=O | -3.9 | 12.4 | -4.2 | 6.2 | nt | 97.9*
Cc1ccc(-c2nc(SCC(=O)N(C)c3c(N)n(Cc4ccccc4)c(=O)[nH]c3=O)n[nH]2)cc1 | -5.1 | nt | -2.7 | -2.8 | nt | nt
O=C(O)CCc1nc(-c2cccs2)no1 | 6.2 | 83.7* | -0.1 | 9.9 | -5.0 | -5.4
COc1cc(CNCc2ccc(SC)cc2)cc(OC)c1 | 0.4 | 25.2 | 2.5 | 0.8 | -4.0 | 50.7*
Cc1ccc(Cl)c(OCCCCN(C)Cc2ccccc2)c1 | -3.2 | 16.0 | 5.5 | 1.6 | -4.0 | 52.5*
Nc1cc(=O)[nH]c(SCC(=O)N2CCCc3ccccc32)n1 | 0.9 | -15.9 | 4.1 | 3.1 | 2.0 | -20.1
Cc1ccc2[nH]c(O)c(N=Nc3nc4ccccc4s3)c2c1 | 22.5 | 95.0* | 10.1 | -3.0 | nt | 50.8*
O=C(N/N=C/c1ccc(-c2ccccc2[N+](=O)[O-])o1)c1cccnc1 | 17.7 | 32.7 | 22.5 | 9.9 | 3.0 | -61.0
CCOc1ccc(NC(=O)COC(=O)CSCC(=O)Nc2ccc(C)cc2C)cc1 | 8.6 | nt | 3.6 | 3.7 | nt | nt

Bioassay records: PubChem BioAssay, several laboratories
